KCNQ2 inh: inhibitors of rat KCNQ2 potassium channel. O88943. CHO-K1 KCNQ2, FluxOR thallium flux, 20 min; active compounds read low. B-score at 10 µM. actives 1.1% (n = 310,000). AID 2156;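 active = fluorescence ratio B-score at most minus 3 library SDs, with starting brightness B-score within 2 library SDs, cut at about -5.5 in these data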
KCNQ2 enhance: KCNQ2 (rat) channel potentiation | AID 2239 | actives 0.54% (n = 310,000) | B-score at 10 µM | CHO-K1 KCNQ2, FluxOR thallium flux fluorescence; active compounds read high;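 active = fluorescence ratio B-score at least 3 SD of library B-scores, with initial fluorescence B-score within 3 of them, cut at about 5.3 in these data; same plate scores as AID 2156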;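 also: B-score of peak minus minimum over baseline fluorescence ratio after K+ and Tl+ stimulus; positive B-score means potentiation of KCNQ2 with more thallium influx and brighter signal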
Active calls of the source: *; i = inactive; x = not tested or not shown. In the library only some 1.6% were active in any assay of this set; here they are far more common.

SMILES	KCNQ2 inh	KCNQ2 enhance
COc1ccc(CCNC(=O)CSc2ccccn2)cc1OC	i	0.58
CCN(CC)C(=O)c1cc2c(=O)oc3ccccc3c2s1	-6.9*	-6.9
COc1ccc(Cl)cc1S(=O)(=O)N1CCC(C(=O)NCc2ccco2)CC1	i	0.98
CC(C)[C@H](NC(=O)N1CCn2c1nc1ccccc12)C(=O)NCc1ccc(F)cc1	i	x
Cc1ccc2oc(C(=O)N(C)Cc3ccc(C)o3)c(C)c2c1	-7.9*	-7.9
CN(C(=O)COC(=O)C(Cc1ccccc1)NC(=O)c1ccccc1)c1ccccc1 (stereo not drawn)	-5.7*	-5.7
CCOc1ccc(S(=O)(=O)N2CCCCC2)cc1NC(=O)CN1C(=O)NC(C)(c2ccc(C)cc2)C1=O (stereo not drawn)	i	x
CN(CCc1ccccn1)C(=O)CCC1CCCN(C(=O)c2cccc(N(C)C)c2)C1 (stereo not drawn)	i	1
O=C(CCn1cccc1)Nc1ccc(OC(F)(F)F)cc1	i	0.63
Cc1cc2c(cc1S(=O)(=O)Nc1cccc(C)c1C)n(C)c(=O)c(=O)n2C	i	0.04
C/C(=N\NC(=O)CCc1ccc(S(=O)(=O)N2CCOCC2)cc1)c1ccccc1Cl	i	0.65
O=C(c1cccc(-c2nnc(-c3ccccc3)o2)c1)N1CCCCC1	i	0.13
O=C(C1CCCC1)N1CCN=C1SCc1cccc([N+](=O)[O-])c1	i	x
O=C(Nc1cccc(Cl)c1N1CCCC1)c1ccc(Br)o1	-7.9*	-7.9
OC(CON=C1c2ccccc2-c2ccccc21)CN1CCNCC1 (stereo not drawn)	i	x
COc1ccc(N=C2S/C(=C\c3ccc(C)o3)C(=O)N2CC(C)C)cc1	-6.1*	-6.1
O=C(O)CC(CC(=O)N1CCN(C(=O)c2ccco2)CC1)c1ccccc1 (stereo not drawn)	i	x
CCC(C)(C)n1nnnc1C(c1cc2cc(C)ccc2[nH]c1=O)N1CCCc2ccccc21 (stereo not drawn)	i	34*
Cc1c(C(=O)NN2CCCCC2)nn(-c2ccc(Cl)cc2Cl)c1-c1ccc(I)cc1	-9.9*	-9.9
Cn1ccc(C(=O)OCC(=O)Nc2ccccc2Cl)n1	i	x
COc1cc(-c2nnc(SC/C=C/c3ccccc3)n2N)cc(OC)c1OC	-5.9*	-5.9
C/C(=C\C=C(C#N)C#N)c1cc(C#N)c(N)o1	i	x
O=C(Nc1ccc(Cl)cn1)c1ccc2[nH]c(=O)c(=O)[nH]c2c1	i	x
CCCCc1nc2ccccc2c(=O)n1NC(=O)c1c(O)c2c(n(CC(C)C)c1=O)CCCC2	i	x
CCc1cc2cc(C(=O)N3CCN(Cc4ccccc4)CC3)sc2s1	-5.8*	-5.8
SMILES	KCNQ2 inh	KCNQ2 enhance
Cc1cc(NC(=O)c2cc(-c3ccc(C)s3)nc3ccccc23)no1	i	x
CCOC(=O)CSc1nc2ccccc2c(=O)n1CC1CCCC1	-6.1*	-6.1
CC(=O)Oc1ccc(C(=O)Nc2ccc(C3(C#N)CCCC3)cc2)cc1	i	x
O=C(NC1CCS(=O)(=O)C1)c1cccc(Cl)c1 (stereo not drawn)	i	x
C=CCn1c(SCC(=O)Nc2ccc(C(=O)O)cc2)nnc1-c1cccnc1	i	x
Cc1ccc(S(=O)(=O)NCC(=O)N(c2ccccc2)C(C(=O)NCc2ccccc2)c2ccco2)cc1 (stereo not drawn)	-6.9*	-6.9
CC(=O)Nc1cc(NC(C)=O)ncn1	i	x
COc1ccc([N+](=O)[O-])cc1NC(=O)c1ccc(-n2nc(C)cc2C)cc1	i	x
CCOC(=O)Cc1csc(NC(=S)NC(=O)c2ccccc2)n1	i	x
C=C(C)c1cccc(C(C)(C)NC(=O)NC2CCN(Cc3ccccc3)CC2)c1	i	2.3
Cc1ccc(S(=O)(=O)/N=C/c2cc(Br)ccc2O)cc1	i	4.3
Cc1ccccc1NC(C)C(=O)N/N=C/c1ccccc1OCc1cccc(Br)c1 (stereo not drawn)	-8.3*	-8.3
COc1ccc(S(=O)(=O)Nc2cc3c4c(oc3c3ccccc23)CC(C)(C)CC4=O)cc1	-6.5*	-6.5
CN(C)c1ccc(S(=O)(=O)N(C)C)cc1NC(=O)Cc1cccc2ccccc12	-7.5*	-7.5
O=C(c1cc2cc(F)ccc2[nH]1)N1CCCC(Nc2ccc(F)cc2)C1 (stereo not drawn)	i	x
CN(C(=O)c1cccc(C#CC(C)(C)O)c1)C1CCCN(Cc2ccccc2F)C1 (stereo not drawn)	i	x
Cc1nn(C(C)C(=O)N2CCN(c3ccccn3)CC2)c(=O)c2cc3occc3n12 (stereo not drawn)	i	1
COc1cc(C)nc(NCc2ccccc2)n1	i	x
CNC(=O)c1ccsc1NC(=O)c1coc2ccccc2c1=O	i	x
CCCCN(CCO)c1ncnc2sc(-c3ccccc3)cc12	i	0.44
CCOc1ccccc1NC(=O)C(OC(=O)c1cc(C)oc1C)c1ccccc1 (stereo not drawn)	-5.8*	-5.8
Nc1n[nH]c(CO)n1	i	0.78

Compound activity as filed in PubChem BioAssay.
